Here are results for 40 sequences from paper PMC11006913.

Changes are numbered by the printed parent chain.

One experiment addresses T1, SIX6 (Homo sapiens, UniProt O95475 114-200, T165P).
T1 sequence: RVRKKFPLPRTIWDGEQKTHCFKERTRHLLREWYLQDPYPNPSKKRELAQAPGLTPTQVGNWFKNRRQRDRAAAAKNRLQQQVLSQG
The experiment is described as follows: PBM; 200 nM protein, PBS. The settings on record: dsDNA, one strand shown.
With CGGTATCA, the binding signal was 9.64 upbm affinity estimate (log intensity, higher = more binding, comparable within an allelic series).
The same measure, in the same setting: to AGCGGGCC belongs 8.96 upbm affinity estimate (log intensity, higher = more binding, comparable within an allelic series); to GGCCCCGA, 8.86 upbm affinity estimate (log intensity, higher = more binding, comparable within an allelic series).
Still for that read-out and setting: then GGCGACCC, with 8.9 upbm affinity estimate (log intensity, higher = more binding, comparable within an allelic series); and AGGGCCCG, with 8.84 upbm affinity estimate (log intensity, higher = more binding, comparable within an allelic series); and ACGGGCGG, with 8.88 upbm affinity estimate (log intensity, higher = more binding, comparable within an allelic series).
Same read-out and setting: then ATGATACC, with 9.82 upbm affinity estimate (log intensity, higher = more binding, comparable within an allelic series); and TGATACCA, with 9.8 upbm affinity estimate (log intensity, higher = more binding, comparable within an allelic series); and AGTATATC, with 9.93 upbm affinity estimate (log intensity, higher = more binding, comparable within an allelic series).
As to GCCAGTCC, the binding signal was 9.04 upbm affinity estimate (log intensity, higher = more binding, comparable within an allelic series).
Same read-out and setting: to ATATCCCC belongs 9.7 upbm affinity estimate (log intensity, higher = more binding, comparable within an allelic series); to CCAGTGCG, 9.02 upbm affinity estimate (log intensity, higher = more binding, comparable within an allelic series); to GGCGCCCA, 8.95 upbm affinity estimate (log intensity, higher = more binding, comparable within an allelic series).
ACCGCGCC: the binding signal is 8.88 upbm affinity estimate (log intensity, higher = more binding, comparable within an allelic series).
For the sequence GGCGGACC, the binding signal was 8.96 upbm affinity estimate (log intensity, higher = more binding, comparable within an allelic series).
Regarding CGCAACCG, the binding signal is 9.03 upbm affinity estimate (log intensity, higher = more binding, comparable within an allelic series).
On the same count and under the same terms, then AGCTCCGC, with 8.97 upbm affinity estimate (log intensity, higher = more binding, comparable within an allelic series); and AGTGTATC, with 9.91 upbm affinity estimate (log intensity, higher = more binding, comparable within an allelic series); and GGCCGGAA, with 9.01 upbm affinity estimate (log intensity, higher = more binding, comparable within an allelic series).
On to CGCAGCGC, for which the binding signal is 8.96 upbm affinity estimate (log intensity, higher = more binding, comparable within an allelic series).
For the sequence CCCCGCAG, the binding signal was 8.95 upbm affinity estimate (log intensity, higher = more binding, comparable within an allelic series).
On the same count and under the same terms, then CAGTGGCC, with 9.04 upbm affinity estimate (log intensity, higher = more binding, comparable within an allelic series); and AGGTGGGC, with 8.89 upbm affinity estimate (log intensity, higher = more binding, comparable within an allelic series); and AGCGGCGC, with 8.89 upbm affinity estimate (log intensity, higher = more binding, comparable within an allelic series).
On the same count and under the same terms, then AAGATATC, with 10.1 upbm affinity estimate (log intensity, higher = more binding, comparable within an allelic series); and GTATCAAA, with 9.91 upbm affinity estimate (log intensity, higher = more binding, comparable within an allelic series).
On the same count and under the same terms, to TGTATCAA belongs 9.94 upbm affinity estimate (log intensity, higher = more binding, comparable within an allelic series).
As to CCGCCAGC, the binding signal was 9.02 upbm affinity estimate (log intensity, higher = more binding, comparable within an allelic series).
The same measure, in the same setting: to GCGCTGCC belongs 8.85 upbm affinity estimate (log intensity, higher = more binding, comparable within an allelic series).
Regarding CGTATCAC, the binding signal is 9.61 upbm affinity estimate (log intensity, higher = more binding, comparable within an allelic series).
Same read-out and setting: to CATGATCA belongs 9.68 upbm affinity estimate (log intensity, higher = more binding, comparable within an allelic series).
Consider ATATACAC, for which the binding signal was 10.1 upbm affinity estimate (log intensity, higher = more binding, comparable within an allelic series).
On to CAGTATCA, for which the binding signal is 9.69 upbm affinity estimate (log intensity, higher = more binding, comparable within an allelic series).
Still for that read-out and setting: then AGTATCAC, with 9.74 upbm affinity estimate (log intensity, higher = more binding, comparable within an allelic series); and GCAGTGGC, with 8.89 upbm affinity estimate (log intensity, higher = more binding, comparable within an allelic series).
Same read-out and setting: to GATGATAC belongs 9.55 upbm affinity estimate (log intensity, higher = more binding, comparable within an allelic series); to GCCGCGGC, 9.04 upbm affinity estimate (log intensity, higher = more binding, comparable within an allelic series); to GATATCAC, 9.67 upbm affinity estimate (log intensity, higher = more binding, comparable within an allelic series).
Same read-out and setting: then GTGTATCA, with 9.86 upbm affinity estimate (log intensity, higher = more binding, comparable within an allelic series); and AGCGGTGG, with 8.97 upbm affinity estimate (log intensity, higher = more binding, comparable within an allelic series).

The target of a further experiment is T2, SIX6 (Homo sapiens, UniProt O95475 114-200, L167M).
T2 sequence: T1 sequence with P52T, L54M
The experiment is described as follows: PBM; 200 nM protein, PBS. The settings on record: dsDNA, one strand shown.
Regarding CGGTATCA, the binding signal was 10.6 upbm affinity estimate (log intensity, higher = more binding, comparable within an allelic series).
On to AGCGGGCC, for which the binding signal was 8.96 upbm affinity estimate (log intensity, higher = more binding, comparable within an allelic series).
Still for that read-out and setting: to GGCCCCGA belongs 8.96 upbm affinity estimate (log intensity, higher = more binding, comparable within an allelic series); to GGCGACCC, 8.99 upbm affinity estimate (log intensity, higher = more binding, comparable within an allelic series).
Same read-out and setting: then AGGGCCCG, with 8.98 upbm affinity estimate (log intensity, higher = more binding, comparable within an allelic series).
Still for that read-out and setting: then ACGGGCGG, with 8.9 upbm affinity estimate (log intensity, higher = more binding, comparable within an allelic series); and ATGATACC, with 11 upbm affinity estimate (log intensity, higher = more binding, comparable within an allelic series); and TGATACCA, with 10.7 upbm affinity estimate (log intensity, higher = more binding, comparable within an allelic series).
For AGTATATC, the binding signal was 10.8 upbm affinity estimate (log intensity, higher = more binding, comparable within an allelic series).
As for GCCAGTCC, the binding signal was 8.92 upbm affinity estimate (log intensity, higher = more binding, comparable within an allelic series).
Same read-out and setting: then ATATCCCC, with 10.9 upbm affinity estimate (log intensity, higher = more binding, comparable within an allelic series); and CCAGTGCG, with 8.94 upbm affinity estimate (log intensity, higher = more binding, comparable within an allelic series); and GGCGCCCA, with 8.83 upbm affinity estimate (log intensity, higher = more binding, comparable within an allelic series).
On to ACCGCGCC, for which the binding signal was 8.85 upbm affinity estimate (log intensity, higher = more binding, comparable within an allelic series).
On the same count and under the same terms, then GGCGGACC, with 8.9 upbm affinity estimate (log intensity, higher = more binding, comparable within an allelic series).
The same measure, in the same setting: then CGCAACCG, with 9.16 upbm affinity estimate (log intensity, higher = more binding, comparable within an allelic series).
Same read-out and setting: to AGCTCCGC belongs 8.95 upbm affinity estimate (log intensity, higher = more binding, comparable within an allelic series); to AGTGTATC, 10.7 upbm affinity estimate (log intensity, higher = more binding, comparable within an allelic series).
GGCCGGAA: the binding signal is 8.98 upbm affinity estimate (log intensity, higher = more binding, comparable within an allelic series).
For the sequence CGCAGCGC, the binding signal was 9.06 upbm affinity estimate (log intensity, higher = more binding, comparable within an allelic series).
The same measure, in the same setting: then CCCCGCAG, with 9 upbm affinity estimate (log intensity, higher = more binding, comparable within an allelic series); and CAGTGGCC, with 8.93 upbm affinity estimate (log intensity, higher = more binding, comparable within an allelic series); and AGGTGGGC, with 8.86 upbm affinity estimate (log intensity, higher = more binding, comparable within an allelic series).
Same read-out and setting: then AGCGGCGC, with 8.88 upbm affinity estimate (log intensity, higher = more binding, comparable within an allelic series).
In the case of AAGATATC, the binding signal is 10.7 upbm affinity estimate (log intensity, higher = more binding, comparable within an allelic series).
Same read-out and setting: then GTATCAAA, with 10.8 upbm affinity estimate (log intensity, higher = more binding, comparable within an allelic series).
The same measure, in the same setting: to TGTATCAA belongs 10.7 upbm affinity estimate (log intensity, higher = more binding, comparable within an allelic series); to CCGCCAGC, 9.06 upbm affinity estimate (log intensity, higher = more binding, comparable within an allelic series).
The same measure, in the same setting: then GCGCTGCC, with 8.8 upbm affinity estimate (log intensity, higher = more binding, comparable within an allelic series); and CGTATCAC, with 10.6 upbm affinity estimate (log intensity, higher = more binding, comparable within an allelic series).
In the case of CATGATCA, the binding signal is 10.1 upbm affinity estimate (log intensity, higher = more binding, comparable within an allelic series).
On to ATATACAC, for which the binding signal is 10.8 upbm affinity estimate (log intensity, higher = more binding, comparable within an allelic series).
Same read-out and setting: to CAGTATCA belongs 10.5 upbm affinity estimate (log intensity, higher = more binding, comparable within an allelic series); to AGTATCAC, 10.6 upbm affinity estimate (log intensity, higher = more binding, comparable within an allelic series); to GCAGTGGC, 8.96 upbm affinity estimate (log intensity, higher = more binding, comparable within an allelic series).
GATGATAC: the binding signal was 10.7 upbm affinity estimate (log intensity, higher = more binding, comparable within an allelic series).
Still for that read-out and setting: then GCCGCGGC, with 8.87 upbm affinity estimate (log intensity, higher = more binding, comparable within an allelic series); and GATATCAC, with 10.7 upbm affinity estimate (log intensity, higher = more binding, comparable within an allelic series); and GTGTATCA, with 10.9 upbm affinity estimate (log intensity, higher = more binding, comparable within an allelic series).
On the same count and under the same terms, then AGCGGTGG, with 8.93 upbm affinity estimate (log intensity, higher = more binding, comparable within an allelic series).
